Consider 40 compounds from PubChem BioAssay (Tox21).

Structures are written as SMILES. Several values for one entry are separate records, joined by “and”; a condition that tells them apart may be missing. Equal entries are not always repeated. Results filed as inconclusive are left out. Where a call stands in place of a potency, no number is given. Where a structure was tested more than once in an assay, its records may differ in their call. Activity calls are given as the source filed them. Calls follow the shape of the dose curve; as a rule, active = well fitted activation curve with a large enough effect in the signal ratio in the repeat runs (not every such curve was filed as active); inconclusive = weak or mixed curves, or effect the other way; inactive = no such curve, though single readings can be large or run the other way; the % refers to the signal ratio.
Potency is read from the fitted curve at half-maximal effect.

The nature of the test: qHTS assay for small molecule agonists of the antioxidant response element (ARE) signaling pathway (AID 743202). The note with it: HepG2 ARE-bla reporter, beta-lactamase FRET, 16 h; series mostly up to 73.3 µM; activation: at the top concentration. The source says:
U.S. Tox21 Program National Center for Advancing Translational Sciences [NCATS] NIH Chemical Genomics Center [NCGC] U.S. Environmental Protection Agency [EPA] National Institutes of Environmental Health Sciences [NIEHS] National Toxicology Program [NTP] U.S. Food and Drug Administration [FDA] Tox21 Assay Overview: Oxidative stress has been implicated in the pathogenesis of a variety of diseases ranging from cancer to neurodegeneration. The antioxidant response element (ARE) signaling pathway plays an important role in the amelioration of oxidative stress. The CellSensor ARE-bla HepG2 cell line (Invitrogen) can be used for analyzing the Nrf2/antioxidant response signaling pathway. Nrf2 (NF-E2-related factor 2) and Nrf1 are transcription factors that bind to AREs and activate these genes. The CellSensor ARE-bla Hep G2 cell line contains a beta-lactamase reporter gene under control of the Antioxidant Response Element (ARE) stably integrated into HepG2 cells. The activation of the report gene under culture conditions can be detected by fluorescence intensity. This cell line has been used to screen the Tox21 10K compound library to identify agonists that induce oxidative stress.
Tox21 Assay Protocol Summary: The ARE-bla cells were dispensed at 2,000 cells/5 ul/well in 1536-well black wall/clear bottom plates using a Multidrop dispenser. After the assay plates were incubated at a 37 C/5% CO2 incubator for 5 hours, 23 nL of compounds dissolved in DMSO, positive controls or DMSO only was transferred to the assay plate by a pin tool. The plates were incubated at 37 C for 16 hours. After 1 uL of LiveBLAzer B/G FRET substrate was added using a Flying Reagent Dispenser, the plates were incubated at room temperature for 2 hours, and fluorescence intensity was measured by an Envision plate reader.
For orientation: Quantitative high-throughput screening tests each substance at several concentrations.
Regarding `Nc1nc(N)c2nc(-c3ccccc3)c(N)nc2n1`, the Potency is 31 µM (active) and 30.6 µM (active) and 23.7 µM (active).
Still for that read-out and setting: in the case of `CCN(CC)CCNC(=O)c1ccc(N)cc1` it was “inactive”.
As to `CCCCCCCC(=O)O`, the Potency entry is “inactive”.
Same read-out and setting: the result for `COc1c(Cl)ccc(Cl)c1C(=O)O` reads “inactive”.
For the compound `O=C(O)Cc1c[nH]c2ccccc12`, the “activation” value is 0.296% (inactive).
For the compound `CC(COCC(C)OC(=O)c1ccccc1)OC(=O)c1ccccc1` (stereo not given), the Potency entry was “inactive”.
The same measure, in the same setting: in the case of `O=c1c(O)c(-c2ccc(O)c(O)c2)oc2cc(O)cc(O)c12` it was “inactive”.
Take `Nc1cccc(N)n1`: the “activation” value was 0.785% (inactive).
On to `CCOC(=O)CC(=O)OCC`, for which the Potency result is “inactive”.
With `N[C@@H](Cc1cc(I)c(Oc2ccc(O)c(I)c2)c(I)c1)C(=O)O`, the Potency result is “inactive and 12.7 µM (active)”.
As to `O=C(Cl)c1ccc(C(=O)Cl)cc1`, the Potency result is “inactive”.
Still for that read-out and setting: the result for `Cc1ccc(C)c(S(=O)(=O)O)c1` reads “inactive”.
`OC1CCCCC1`: the “activation” value was -6.19% [at 94.8 µM] (inactive).
For the compound `O=C(O)C1=NN(c2ccc(S(=O)(=O)O)cc2)C(=O)C1`, the Potency result was “inactive”.
Regarding `Cc1cccc(C)c1[N+](=O)[O-]`, the “activation” value is -1.69% (inactive).
As to `Cc1cc(C)c(O)c(C)c1`, the “activation” value is 7.37% (inactive).
In the case of `C=C(C)CC(C)(C)C`, the “activation” value was 0.792% (inactive).
With `CC(=O)C(C)C`, the Potency entry was “inactive”.
Same read-out and setting: in the case of `COc1ccc(N)c(OC)c1` it was “inactive”.
On to `CCCCCC(C)=O`, for which the “activation” value was -4.23% [at 94.8 µM] (inactive).
As for `OB(O)O`, the Potency result was “inactive”.
The same measure, in the same setting: the result for `OC[C@H]1O[C@@H](Oc2ccc(O)cc2)[C@H](O)[C@@H](O)[C@@H]1O` reads “inactive”.
On to `Cc1ccccc1C=O`, for which the “activation” value is -2.23% (inactive).
On to `COCN(COC)c1nc(N(COC)COC)nc(N(COC)COC)n1`, for which the Potency result was “inactive”.
Turning to `Cc1nnc(NS(=O)(=O)c2ccc(N)cc2)s1`, the Potency entry is “inactive”.
Turning to `CCCCC(=O)O`, the “activation” value was 5.26% (inactive).
For the compound `CC(=O)OCCC(C)C`, the Potency entry is “inactive”.
On the same count and under the same terms, the result for `CCCOCC(C)O` (stereo not given) reads “inactive”.
Regarding `CC(C)(C)NC[C@H](O)COc1nsnc1N1CCOCC1`, the “activation” value was 1.15% (inactive).
Turning to `OCCOCCOCCOCCOCCO`, the “activation” value is -2.9% [at 94.8 µM] (inactive).
As to `NC1CCCCC1N` (stereo not given), the Potency entry was “inactive”.
As for `CC[N+](CC)(CC(=O)Nc1c(C)cccc1C)Cc1ccccc1`, the Potency entry is “inactive”.
Still for that read-out and setting: the result for `CCCCCCCCCCCCCC(=O)O` reads “inactive”.
`CC1=CC(=O)CC(C)(C)C1`: the “activation” value was -6.29% [at 94.8 µM] (inactive).
For the compound `COc1ccc2cc3[n+](cc2c1OC)CCc1cc2c(cc1-3)OCO2`, the Potency was 2.45 µM (active) and 5.96 µM (active).
For the compound `O=C1O[C@H]([C@H](O)CO)C(O)=C1O`, the Potency result was “inactive”.
Same read-out and setting: in the case of `CC(C=O)Cc1ccc(C(C)(C)C)cc1` (stereo not given) it was “inactive”.
In the case of `COc1c2ccoc2cc2oc(=O)ccc12`, the “activation” value is 4.2% [at 94.8 µM] (inactive).
The same measure, in the same setting: in the case of `CC(=O)OC(C)(C)C1CC=C(C)CC1` (stereo not given) it was -4.58% (inactive).
For the compound `O=C1C(N(CO)C(=O)NCO)N(CO)C(=O)N1CO` (stereo not given), the Potency entry is “inactive”.
